The panel holds about 83,000 compounds, 20% with a hit somewhere; the sample as a whole holds those more often.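 The endpoint reported here, percent growth, reads 100 for growth as untreated, 0 for no net growth and -100 for all cells dead.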 Values without a mark were called inactive. Activity calls are given as the source filed them. How the source made its calls: active means growth percent below 10; inactive means the rest.

The assay relates to IGROV1 ovarian. As to the kind of experiment: NCI-60 one-dose screen, 48 h (100 = growth as untreated, 0 = no growth, -100 = all killed). The conditions noted are these: 10 µM unless noted.
Take `COc1cccc(-c2nn(-c3ccccc3)cc2-c2ccnc(NCCCN)c2)c1`: the growth was 54.4%. For `Cn1cnc2c1c(=O)n(CCC(=O)Nc1ccc(F)cc1)c(=O)n2C` the value was 107%; for `C=C(C)[C@@H]1CC[C@]2(C=O)CC[C@]3(C)[C@H](CC[C@@H]4[C@@]5(C)C/C(=C/c6cccnc6)C(=O)C(C)(C)[C@@H]5CC[C@]43C)[C@@H]12`, -31.2% (active).

With `CN(C)c1cccc2[nH]c(-c3[nH]ncc3Nc3ccnc(N)n3)nc12`, the growth is -11% (active).

For `O=Cc1nc2ccccc2[nH]1`, the growth was 107%. For `COc1cc2nc(Cl)nc(Nc3cccc(C(=O)/C=C/c4ccc(Br)cc4)c3)c2cc1OC` the value was 86.8%; for `CC[C@H](CC[C@@H](C)[C@H]1CC[C@H]2[C@@H]3/C(=C/c4cccnc4)C(=O)C4=CC(=O)CC[C@]4(C)[C@H]3CC[C@]12C)C(C)C`, 95.6%; for `C=C(C)[C@@H]1CC[C@]2(c3nnc(-c4ccncc4)o3)CC[C@]3(C)[C@H](CC[C@@H]4[C@@]5(C)CCC(=O)NC(C)(C)[C@@H]5CC[C@]43C)[C@@H]12`, 92.3%. The result for `COc1cc(NC(C)CN(CC(C)C)C(C)C)c2ncccc2c1` (stereo not drawn) reads 110%; that for `Nc1c2c(nc3ccc(Cl)cc13)CC(c1ccccc1)CC2=O` (stereo not drawn), 38.3%.

Consider `COC(=O)[C@]12CC[C@@H](C)[C@H](C)[C@@H]1C1=CC[C@@H]3[C@@]4(C)C[C@@H](O)[C@H](O)[C@@](C)(CO)C4=CC[C@@]3(C)[C@]1(C)CC2`, for which the growth is -40% (active). Turning to `CCC1C(=O)COC1=O` (stereo not drawn), the growth is 104%. The result for `C=C(C)[C@@H]1CC[C@]2(C)[C@H](CC=C3[C@@H]4CC(C)(C)CC[C@]4(C(=O)OC)CC[C@]32C)[C@@]1(C)CC/C(N)=N/O` reads 80.2%; that for `O=C(/C=C/c1cccc2ccccc12)Nc1ncc(Cc2ccccc2)s1`, 15.8%; that for `N#Cc1c(-c2ccc(O)cc2)c2c(N)nn(-c3ccccc3)c2[nH]c1=O`, 93%. For `COc1ccc(-c2c(-c3nc4ccc(N5CCOCC5)cc4[nH]3)[nH]c(C)c2C(C)=O)cc1` the value was 23.8%; for `c1ccc(-c2nc(Nc3ccc(-c4nc5ccccc5[nH]4)cc3)nc(N3CCOCC3)n2)cc1`, -38.1% (active).

Take `Cc1cc2nc3c4cc(Cl)ccc4n(CCN(C)C)c3nc2cc1C`: the growth was 4.29% (active). For `Cc1cc(N2CCOCC2)nc(N(CCCNc2ccnc3cc(Cl)ccc23)Cc2ccco2)n1`, the growth is 10.9%. For `Cc1cc(N(CCNc2ccnc3cc(Cl)ccc23)Cc2ccco2)nc(Cl)n1` the value was -72.1% (active). For `COc1ccc(/C=C/C(=O)NCCO)cc1` the value was 98.3%. For the compound `O=C1NC(c2ccc(Cl)c(Cl)c2)=C/C1=C\c1ccccc1`, the growth was 59.2%. For `N#C/C(=C\c1ccc(-c2ccccc2)o1)c1nc(-c2ccco2)cs1` the value was 43.1%. For `C=C1C(=O)O[C@H]2[C@H]1CC/C(COC(=O)NCc1c[nH]c3ccccc13)=C\CC[C@@]1(C)O[C@@H]21` the value was 21.2%; for `Cn1cc(-c2csc(-c3cn(CCN)c4ccccc34)n2)c2cccnc21`, 39.9%. `C=C(C)[C@@H]1CC[C@]2(C)[C@H](CC[C@@H]3[C@H]4[C@H]5OC[C@@]4(CCC5(C)C)CC[C@]32C)[C@@]1(C)CCCN`: the growth was 54.3%. For `CC[C@]12C=CCN3CC[C@@]4(c5cc([C@H]6CCC(=O)N6)c(OC)cc5N(C)[C@H]4[C@@](O)(C(=O)OC)[C@@H]1OC(C)=O)[C@@H]32` the value was 103% [2.5 µM]. Consider `COc1cc2c(cc1-c1c(C)noc1C)ncc1nc(C3CCCCC3)n([C@@H](C)COC(F)F)c12`, for which the growth is 43.8%. For `COc1ccc(/C=C(\C#N)c2cc3ccccc3n2S(C)(=O)=O)cc1`, the growth was 74%.

As to `CCc1cccc(CC)c1NC(=O)c1sc2nc3c(cc2c1N)CCCC3`, the growth is 64.5%.

With `O=C1CCC/C=C\C[C@H]2C=C(Cl)C(=O)/C2=C/C[C@H](CCCCC(F)(F)F)OC(=O)CCC/C=C\C[C@H]2C=C(Cl)C(=O)/C2=C/C[C@H](CCCCC(F)(F)F)O1`, the growth is -48.2% [7.5 µM] (active).

Turning to `COc1cc(-c2cc3ncccc3c3nc(N)c4cccnc4c23)cc(OC)c1OC`, the growth is 41%.

`COC(=O)[C@]12CC[C@@H](C)[C@H](C)[C@@H]1C1=CC[C@@H]3[C@@]4(C)C[C@@H](OC(C)=O)[C@H](O)[C@@](C)(CO)[C@@H]4[C@H](O)C[C@@]3(C)[C@]1(C)CC2`: the growth is -58.8% (active).

The values above are taken from PubChem BioAssay (NCI).
